Sampled rows, rich in hits. Any-hit rate of the full collection: about 2.9%.
CF NFkB inh: inhibitors of cystic fibrosis induced NF-kB. inhibition, % at 5 µM. hit rate 0.86% among 360,000. AID 588850. KKLEB NF-kB-GFP reporter, PAF-induced, GFP fluorescence overnight;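 active = at least 50% inhibition at 5 µM, scaled per plate between neutral and stimulator controls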;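 also: PAF is a Pseudomonas aeruginosa culture filtrate used as stimulus; plate controls were PAF-stimulated DMSO wells for no effect and unstimulated DMSO wells for full effect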
KKLEB tox: reduces viability of KKLEB cystic fibrosis airway cells | KKLEB CF airway cells viability, ATPlite luminescence, overnight; active compounds read low; cells stimulated with P. aeruginosa culture filtrate | activity change (cytotoxicity), % at 5 µM | hit rate 0.36% among 360,000;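 active = corrected activity change at or below -50% at 5 µM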
Shn3 inh set2: reduces Shn3 3'UTR luciferase signal in osteoblasts; Clone20 osteoblast Shn3 3'UTR firefly luciferase, 24 h; inhibition, % at 12.5 µM; hit rate 0.52% among 360,000;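 active = mean inhibition of at least 75% with every replicate also reaching 75%; inconclusive = mean inhibition at least 75% but some replicate below; inactive = mean inhibition below 75%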;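 also: 0% = median of neutral control wells and 100% = pilot-screen positive control compound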
TRPM1 prom inh: reduces MITF-dependent TRPM1 promoter luciferase signal. SK-MEL-5 TRPM1 promoter luciferase, 24 h. inhibition, % at 12.5 µM. hit rate 0.83% among 330,000;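 active = mean inhibition across replicates of 60% or more, whatever share of single replicates reaches that level; inconclusive = some that reach 60%, reason not given; inactive = mean inhibition across replicates below 60%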
EBV LMP1 NFkB: Epstein-Barr LMP1 NF-kappaB reporter inhibition; LMP1-induced NF-kappaB luciferase reporter cells, luminescence; AID 504558; hit rate 0.69% among 350,000; inhibition, % at 12.5 µM; in the data active = inhibition above about 41%; inconclusive = no clear call, values can overlap the other calls;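 also: 0% = neutral control wells and 100% = reference inhibitor control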
Peg3 promoter: reduces Peg3 promoter-driven luciferase expression in HeLa. HeLa PEG-Prom luciferase reporter, luminescence, overnight. inhibition, % at 20 µM. hit rate 1.7% among 360,000;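 active = inhibition of at least 50% at 20 µM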
* hit, by the source's call; ? = inconclusive; / = not tested or not shown; ! = not active in a repeat.

SMILES | CF NFkB inh | KKLEB tox | Shn3 inh set2 | TRPM1 prom inh | EBV LMP1 NFkB | Peg3 promoter
C=CCSc1nc2ccccc2n1C(=O)/C=C/c1cc(OC)c(OC)c(OC)c1 | 90.6* | -13.5 | 96.8* | 87.0* | 80.8* | 97.8*
Nc1nc(Cl)nc2c1ncn2C1CC(O)C(CO)O1 (stereo not drawn) | 27.8 | -22.4 | 89.8* | 11.7 | 23.9 | 18.6
CCN(CC)C(=O)[C@H]1C[C@H](CC(=O)NC/C=C(\C)CCC=C(C)C)C(=O)N2CCc3c([nH]c4cc(CCC(=O)N(C)C)ccc34)[C@]12C | 8.4 | -7.1 | 89.8* | 13.2 | 0.3 | 5.3
FC(F)(F)c1nc2ccccc2n2c(-c3ccc(Cl)cc3Cl)nnc12 | 16.4 | -4.2 | 2.6 | 3.7 | -4.0 | 30.4
O=C1C=CC2(O[C@H](c3ccccc3)[C@@H](c3ccccc3)O2)[C@H](Sc2ccccc2O)C1 | 88.8* | -85.7* | 95.6* | 94.2* | 82.2* | 107.8*
CN1CCN(c2nc3cc(N4CCOCC4)ccc3s2)CC1 | 1.0 | -6.9 | -17.3 | / | -9.7 | -190.8
Nc1c(S(=O)(=O)c2cccs2)c2nc3ccccc3nc2n1/N=C/c1cccc(O)c1 | -10.5 | 10.2 | 78.9 | 20.6 | -3.1 | 91.8*
Cc1ccc2nc(/C(C#N)=C\c3ccc(Oc4ccc([N+](=O)[O-])cn4)cc3)[nH]c2c1 | -14.7 | -8.8 | 23.9 | -1.6 | 14.7 | 19.5
CN(CCC#N)C(=S)Nc1ccc(F)cc1 | -11.3 | 13.8 | 6.4 | 5.8 | 56.6* | 6.3
CC1(C(=O)O)CCCN1C(=O)c1cc2ccccc2s1 (stereo not drawn) | -5.0 | 2.7 | 2.0 | / | / | 7.2
CC(=O)NC(C)(c1ccccc1)c1nc(-c2cccc(F)c2)cs1 (stereo not drawn) | 17.7 | -2.2 | -6.8 | / | / | -1.9
Cc1ccc(-c2nc(N=Nc3ccc(O)cc3)n[nH]2)cc1 | 6.1 | 29.2 | -8.1 | -7.7 | -21.1 | 67.8*
COC(=O)c1cc(=O)n(CCc2ccc(OC)c(OC)c2)c(=Nc2ccc(F)c(Cl)c2)s1 | 26.9 | -8.1 | 50.2 | 7.1 | -30.4 | 99.0*
Cc1ccc(C)c2sc(N3CCN(C(=O)c4ccc([N+](=O)[O-])o4)CC3)nc12 | -12.6 | -8.5 | 46.2 | 48.0 | -89.2 | 18.6
COc1ccc(CCN2CC(C(=O)Nc3nccs3)CC2=O)cc1OC (stereo not drawn) | -7.9 | 10.3 | -37.6 | 1.7 | -6.1 | 10.7
O=c1c(Cl)c2oc3ccccc3nc-2c2ccccc12 | -57.3 | 7.7 | 7.8 | 63.3* | -13.3 | -14.7
O=C(Nc1ccc(N2CCN(c3ncccc3C(F)(F)F)CC2)nc1)c1cccs1 | 8.2 | -4.7 | 42.2 | 17.3 | 5.2 | 104.0*
CCCCCn1c(=N)n(CC(O)COc2ccccc2OC)c2ccccc21 (stereo not drawn) | -5.4 | -11.3 | 86.3*! | 6.0 | -4.6 | 43.0
CC1(C)CC(Cc2cccc(C(F)(F)F)c2)N(C(=O)OC(C)(C)C)C1 (stereo not drawn) | 5.6 | -18.3 | 9.1 | / | 3.1 | -14.0
CC(C)(C)NC(=O)C1(C)CCC(=O)N1CC(F)(F)F (stereo not drawn) | -12.0 | -13.1 | -2.1 | / | / | 14.6
CCCCn1nnc(NC(=O)c2sc3cc(Cl)ccc3c2Cl)n1 | -12.3 | 0.6 | -20.5 | -4.8 | 1.2 | -29.9
Cn1nc([N+](=O)[O-])nc1S(C)(=O)=O | 69.8* | 5.7 | 11.2 | 72.0* | -8.3 | 49.3
COc1cc(/C=N/NS(=O)(=O)c2ccc3ccccc3c2)ccc1OCc1ccc(C(=O)O)cc1 | 1.8 | -6.3 | 32.1 | 64.3* | 67.3* | -4.8
COc1ccc(-c2cc(CNc3nc(NCc4ccccc4OC)nc4ccsc34)on2)cc1 | 24.5 | -17.9 | 52.8 | / | / | 25.1
O=C(CN1CCN(Cc2ccccc2)CC1)Nc1cccc(Cl)c1Cl | 26.1 | -20.1 | 15.9 | / | 0.7 | 12.4
SMILES | CF NFkB inh | KKLEB tox | Shn3 inh set2 | TRPM1 prom inh | EBV LMP1 NFkB | Peg3 promoter
O=C(Nc1nc(-c2ccccn2)cs1)c1cccc(-n2cnnn2)c1 | 1.9 | 3.1 | 97.6* | 41.8 | 29.9 | 39.9
CCOc1ccc2nc(NC3=NC(c4ccc(OC)cc4)CC(=O)N3)nc(C)c2c1 (stereo not drawn) | 10.9 | -16.0 | 49.4 | ? | -8.4 | 62.4*
COc1ccccc1CNC(=O)Nc1nc(C(N)Cc2ccc(Cl)cc2)cs1 (stereo not drawn) | 21.8 | -17.2 | -1.8 | / | / | 93.7*
C[C@H](CO)N1C[C@H](C)[C@@H](CN(C)S(=O)(=O)c2ccc(-n3cccn3)cc2)OCc2cnnn2CCCC1=O | -0.6 | -0.9 | 13.9 | / | -8.4 | 23.2
CC#CC[N+](C)(C)CCCCCCCCCCCC | 32.9 | -45.2 | 77.4 | 64.7* | 25.3 | 58.5*
CNc1ncnc2c1ncn2[C@H]1CN(CCN2CCOCC2)C[C@@H](CO)O1 | -6.6 | 10.5 | -6.3 | / | / | 0.2
O=C(NC(=S)NNC(=O)c1cnccn1)c1ccc(F)cc1 | 6.9 | 17.0 | 66.0 | -2.5 | 16.0 | 23.3
CC1CN(S(=O)(=O)c2ccc(C(=O)Nc3nc(-c4cc5ccccc5o4)cs3)cc2)CC(C)O1 (stereo not drawn) | 50.4* | -54.2* | 86.5* | 9.1 | 21.3 | 31.9
COC(=O)c1cc(CNC(=O)c2sccc2-c2ccccc2)ccc1OC | 11.1 | -12.3 | 13.7 | 7.6 | 2.5 | 20.2
CCCC(=O)Nc1ccc(-c2csc(N/N=C\c3ccncc3)n2)cc1 | -26.5 | 0.5 | -4.2 | 0.9 | 26.4 | 68.0*
NC(=O)c1nc(-c2ccco2)nc2c1[nH]c(=O)n2-c1ccc(Cl)c(Cl)c1 | -12.4 | 3.2 | -2.5 | 4.6 | -49.9 | 80.0*
Cc1ccc(NC(=O)c2ccc(N/N=C/c3cccc(O)c3)c([N+](=O)[O-])c2)cc1 | 19.7 | -17.3 | -1.2 | 78.5* | -25.8 | 67.1*
COc1cc(CCN(C(=O)c2cccc(S(C)(=O)=O)c2)C(CCc2ccccc2)c2nc3ccccc3[nH]2)cc(OC)c1 (stereo not drawn) | -11.0 | -3.4 | -9.5 | / | / | 2.2
CCN1C(=O)C(CC(=O)Nc2ccc(Br)cc2)N(CCCc2ccccc2)C1=S (stereo not drawn) | 0.6 | -2.9 | 40.3 | 10.2 | -10.5 | 57.6*
COc1ccc(Cc2c(-c3ccc(F)cc3)nc3ccc(Cl)cn23)c(C)c1 | 7.3 | -3.6 | -77.7 | / | / | -128.1
O=[N+]([O-])c1cccc2nc3ccccc3c(NCCCn3ccnc3[N+](=O)[O-])c12 | -139.2 | -13.2 | -3.9 | 81.8* | 2.9 | 99.1*
COc1ccccc1CNS(=O)(=O)c1ccc(-c2cnc(C3CC3)o2)cc1 | 24.0 | -16.9 | 27.0 | 10.4 | 45.5* | 10.0
COc1ccc([C@H]2N[C@]3(CCCN(Cc4ccc(Br)cc4)C3=O)[C@H]3C(=O)N(C)C(=O)[C@@H]23)cc1 | -22.9 | 17.8 | -0.2 | / | -3.8 | 0.2
CCOC(=O)C1=CCN(S(=O)(=O)c2ccccc2Cl)C1c1ccc(C)cc1 (stereo not drawn) | 17.8 | -17.8 | -8.5 | / | / | 1.6
Cc1ccc(C(C(=O)NCc2ccco2)N(C(=O)CNC(=O)c2cccs2)c2c(C)cc(C)cc2C)cc1 (stereo not drawn) | 28.3 | -34.3 | 53.4 | 32.1 | -47.1 | 57.7*
Cc1ccc(N2CCC3CC2c2cc(-c4ccc(C(F)(F)F)cc4)ccc23)cc1 (stereo not drawn) | 11.7 | -17.3 | 17.5 | / | 2.4 | 21.2
COc1ccc(-n2cnnc2SCC(=O)NC2CC2)cc1 | -21.8 | 3.6 | 1.6 | / | -21.6 | 5.3
C=CCN=c1scc(C)n1/N=C/c1ccc(O)c(O)c1 | -2.0 | 8.5 | 91.7* | -51.9 | -8.4 | -115.7
COc1cc(C(=O)Oc2ccccc2/C=N/NC(=O)c2ccc(C)c(Cl)c2)cc(OC)c1OC | -3.0 | -6.0 | 56.9 | -1.7 | 56.9* | -6.2

Bioassay records: PubChem BioAssay, several laboratories
